M1 ag parental – nonselective activator or artifact in parental CHO-K1 cells; Fluo-8 calcium fluorescence; scaled to maximal ATP response, vehicle zero; activation, % at 3 µM; 0.48% of 360,000 active; AID 602248; in the data active = activation above about 15%;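 also: untransfected CHO-K1 host cells lacking M1 receptor as counterscreen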
CHO-K1 Ca antag – nonselective inhibitor or artifact in parental CHO-K1 cells | inhibition, % at 3 µM | 0.6% of 360,000 active | ATP-induced calcium, Fluo-8 fluorescence | AID 602250;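 active = inhibition above a per-plate cutoff, the plate's mean sample inhibition plus 3 SD, cut at about 24% in these data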;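 also: 0% = DMSO plus EC80 ATP and 100% = DMSO alone without ATP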
CHRM1 PAM – positive allosteric modulators of human M1 muscarinic receptor; CHO-K1 hM1, Fluo-8 calcium fluorescence, ACh EC20; 0% = ACh EC20, 100% = maximal ACh; 0.088% of 360,000 active; activation, % at 3 µM; P11229; in the data active = activation above about 19%, passing the limit was not always enough
Target sequence (P11229 whole entry, looked up): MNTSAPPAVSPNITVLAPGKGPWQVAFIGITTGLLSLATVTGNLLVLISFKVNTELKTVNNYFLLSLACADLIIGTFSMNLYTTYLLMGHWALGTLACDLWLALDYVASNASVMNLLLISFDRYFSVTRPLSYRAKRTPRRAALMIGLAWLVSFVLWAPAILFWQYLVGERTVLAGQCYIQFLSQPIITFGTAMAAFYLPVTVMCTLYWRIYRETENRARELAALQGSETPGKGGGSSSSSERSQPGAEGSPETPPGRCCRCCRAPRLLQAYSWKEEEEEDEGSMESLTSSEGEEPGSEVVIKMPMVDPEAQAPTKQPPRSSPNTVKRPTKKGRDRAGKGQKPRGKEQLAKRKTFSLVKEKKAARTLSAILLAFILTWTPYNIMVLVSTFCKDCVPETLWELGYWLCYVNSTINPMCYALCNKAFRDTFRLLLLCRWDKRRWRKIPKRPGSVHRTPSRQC
CHO-K1 Ca PAM – counter-screen for M1 PAMs: effect in parental CHO-K1 cells; activation, % at 3 µM; 0.02% of 360,000 active; ATP EC20, Fluo-8 calcium fluorescence; 0% at ATP EC20, 100% at ATP max;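 active = activation above the run cutoff, the mean activation of all test compounds plus 3 SD, cut at about 40% in these data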;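 also: peak over basal fluorescence ratio in a 140 s read after ATP addition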
M1 ag – human M1 muscarinic receptor agonism | CHO-K1 hM1, Fluo-8 calcium fluorescence, agonist mode; 0% DMSO, 100% acetylcholine EC100 | activation, % at 3 µM | 0.33% of 360,000 active | AID 588814;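 active = activation above the run's mean compound activation plus 3 SD, cut at about 16% in these data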;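 also: peak over basal fluorescence ratio within a 140 s kinetic read after compound addition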
CHRM1 antagonist – antagonists of human M1 muscarinic receptor. P11229. CHO-K1 hM1, Fluo-8 calcium fluorescence, ACh EC80 antagonist. inhibition, % at 3 µM. 1.3% of 360,000 active. AID 588852;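 active = percent inhibition above its own plate's cutoff, namely the mean of that plate's compound wells plus 3 SD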;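 also: peak over basal fluorescence ratio during 140 s after agonist addition; 0% = ACh EC80 plus DMSO and 100% = DMSO alone without agonist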
Numbers without * were called inactive. Shown are actives, neighbours in structure and some others; about 2.4% of the full set was active somewhere.

How did CN(C)c1ccc(/C=N/NC(=O)C(=O)/C=C2\NC3(CCCC3)Cc3ccccc32)cc1 do in these assays?
M1 ag parental: 0; CHO-K1 Ca antag: 7; CHRM1 PAM: 26*; CHO-K1 Ca PAM: 13; M1 ag: 11; CHRM1 antagonist: -11

Results for CCOC(=O)N1CCN(C(=O)c2[nH]c(C(F)(F)F)nc2-c2ccccc2)CC1 ?
M1 ag parental: 0; CHO-K1 Ca antag: -15; CHRM1 PAM: 8; CHO-K1 Ca PAM: 9; M1 ag: 9; CHRM1 antagonist: -24

Results for COCCCNC(=O)Cc1coc2ccc3ccccc3c12 ?
M1 ag parental: 1; CHO-K1 Ca antag: -10; CHRM1 PAM: 7; CHO-K1 Ca PAM: 9; M1 ag: -6; CHRM1 antagonist: -5

What do the screens show for `Cc1cccc(C(O)c2ncc(-c3ccc4ccccc4c3)[nH]2)c1C` (stereo not drawn)?
M1 ag parental: 0; CHO-K1 Ca antag: -1; CHRM1 PAM: 0; CHO-K1 Ca PAM: -4; M1 ag: -1; CHRM1 antagonist: -13

How did COc1cccc(OC)c1C(=O)Nn1c(-c2cccs2)nc2ccccc2c1=O do in these assays?
M1 ag parental: 4; CHO-K1 Ca antag: -4; CHRM1 PAM: -4; CHO-K1 Ca PAM: 14; M1 ag: -4; CHRM1 antagonist: -2

What do the screens show for `O=C(O)c1ccccc1-c1ccccc1C(=O)Nc1cccc(O)c1`?
M1 ag parental: 2; CHO-K1 Ca antag: -8; CHRM1 PAM: 12; CHO-K1 Ca PAM: 18; M1 ag: -6; CHRM1 antagonist: -10

Results for O=[N+]([O-])/C=C\c1ccc(N2CCCC2)c(F)c1 ?
M1 ag parental: 27*; CHO-K1 Ca antag: 18; CHRM1 PAM: 3; CHO-K1 Ca PAM: -3; M1 ag: 24*; CHRM1 antagonist: 51*

How did CC(C)C(O)(C#CCN1CCCCCC1)c1ccccc1 (stereo not drawn) do in these assays?
M1 ag parental: 1; CHO-K1 Ca antag: -3; CHRM1 PAM: -33; CHO-K1 Ca PAM: 19; M1 ag: -14; CHRM1 antagonist: 87*

How did CC1(C(=O)Nc2cccc(C#N)c2)CCN1C(=O)Cc1ccc(-c2ccccc2)cc1 (stereo not drawn) do in these assays?
M1 ag parental: 11; CHO-K1 Ca antag: 28*; CHRM1 PAM: -15; CHO-K1 Ca PAM: -6; M1 ag: 3; CHRM1 antagonist: 42*

What do the screens show for `CC1CCN(S(=O)(=O)c2ccc(NC(=O)c3ccco3)cc2)CC1`?
M1 ag parental: 5; CHO-K1 Ca antag: -12; CHRM1 PAM: 3; CHO-K1 Ca PAM: -8; M1 ag: -2; CHRM1 antagonist: 10

What do the screens show for `O=C(Nc1ccc(C(=O)O)cc1)/C(=C\c1ccc([N+](=O)[O-])cc1)NC(=O)c1ccc(Br)cc1`?
M1 ag parental: -1; CHO-K1 Ca antag: 28*; CHRM1 PAM: -9; CHO-K1 Ca PAM: -18; M1 ag: -3; CHRM1 antagonist: 6

How did O=c1c2cc(Br)ccc2nc2n1CCCCC2 do in these assays?
M1 ag parental: 0; CHO-K1 Ca antag: -4; CHRM1 PAM: -20; CHO-K1 Ca PAM: -24; M1 ag: -4; CHRM1 antagonist: 86*

What do the screens show for `COc1cc(NC(=O)c2cc3ccccc3cc2O)c(OC)cc1Cl`?
M1 ag parental: 13; CHO-K1 Ca antag: 16; CHRM1 PAM: -12; CHO-K1 Ca PAM: 2; M1 ag: -2; CHRM1 antagonist: 23

Results for CCOC(=O)C1=CCN(S(=O)(=O)c2ccc(F)cc2)C1c1cccc(C)c1 (stereo not drawn) ?
M1 ag parental: 0; CHO-K1 Ca antag: -2; CHRM1 PAM: -4; CHO-K1 Ca PAM: 11; M1 ag: -11; CHRM1 antagonist: 1

What do the screens show for `Cc1cccc(OCC(=O)NCC(=O)N/N=C/c2cc(Br)ccc2OCc2ccccc2)c1`?
M1 ag parental: 18*; CHO-K1 Ca antag: 14; CHRM1 PAM: 5; CHO-K1 Ca PAM: 6; M1 ag: -9; CHRM1 antagonist: 3

Results for O=C(O)c1cccc(Cn2cc(Br)cn2)c1 ?
M1 ag parental: 0; CHO-K1 Ca antag: 1; CHRM1 PAM: -4; CHO-K1 Ca PAM: 2; M1 ag: -2; CHRM1 antagonist: -7

Results for COc1cccc(C(=O)NCCS(=O)(=O)NC2CCCC2)c1 ?
M1 ag parental: 0; CHO-K1 Ca antag: 4; CHRM1 PAM: -3; CHO-K1 Ca PAM: -11; M1 ag: -2; CHRM1 antagonist: 9

Results for Fc1ccccc1N1CCN(CC2CCCCC2)CC1 ?
M1 ag parental: 1; CHO-K1 Ca antag: -13; CHRM1 PAM: -2; CHO-K1 Ca PAM: 26; M1 ag: -4; CHRM1 antagonist: -6

How did Cc1ccc(C23CCC(=O)N2C(C(=O)O)CS3)c(C)c1 (stereo not drawn) do in these assays?
M1 ag parental: 0; CHO-K1 Ca antag: 2; CHRM1 PAM: -3; CHO-K1 Ca PAM: -5; M1 ag: 0; CHRM1 antagonist: 14

What do the screens show for `CC1(C)CC(=O)C(C=Nc2ccccc2Sc2ccccc2)=C(O)C1`?
M1 ag parental: 0; CHO-K1 Ca antag: -3; CHRM1 PAM: -26; CHO-K1 Ca PAM: 1; M1 ag: -6; CHRM1 antagonist: 63*

Results for CCCCC(=O)NC(=S)NNC(=O)c1ccc(OC)cc1 ?
M1 ag parental: 31*; CHO-K1 Ca antag: 0; CHRM1 PAM: -3; CHO-K1 Ca PAM: -2; M1 ag: 11; CHRM1 antagonist: 9

How did O=C(Nc1ccc(Oc2ccccc2)cc1)c1csc([C@@H]2O[C@H](CO)[C@@H](O)[C@H]2O)n1 do in these assays?
M1 ag parental: 6; CHO-K1 Ca antag: 2; CHRM1 PAM: -14; CHO-K1 Ca PAM: 4; M1 ag: 1; CHRM1 antagonist: 34*

What do the screens show for `CCCCC[C@@H]1C=C(C(=O)O)[C@H](c2ccc(Br)cc2)N1S(=O)(=O)c1ccc(C)cc1`?
M1 ag parental: 2; CHO-K1 Ca antag: -10; CHRM1 PAM: 11; CHO-K1 Ca PAM: 14; M1 ag: -7; CHRM1 antagonist: -13

Results for CCOc1ccc(S(=O)(=O)Nc2ccc(C(=O)N3CCCC3)cc2)cc1C(N)=O ?
M1 ag parental: -1; CHO-K1 Ca antag: -9; CHRM1 PAM: 4; CHO-K1 Ca PAM: -15; M1 ag: -3; CHRM1 antagonist: -2

What do the screens show for `CCn1c(C)c(C(C)=O)c(NCc2ccccc2)nc1=S`?
M1 ag parental: -1; CHO-K1 Ca antag: 17; CHRM1 PAM: -22; CHO-K1 Ca PAM: 0; M1 ag: -9; CHRM1 antagonist: 51*

Results for Cc1c(C(=O)NCc2ccccc2)oc2ccc(S(=O)(=O)N3CCC4(CC3)OCCO4)cc12 ?
M1 ag parental: 5; CHO-K1 Ca antag: 7; CHRM1 PAM: 0; CHO-K1 Ca PAM: 8; M1 ag: -1; CHRM1 antagonist: 9

Bioassay records as filed in PubChem.
